Shown are actives, neighbours in structure and some others; about 4.6% of the full set was active somewhere.
TexasRed fluor = counter-screen for TRb-SRC2 inhibitors: fluorescence interference; actives 0.29% (n = 280,000); TRb/SRC2 Texas Red total fluorescence interference; AID 1479; Potency, µM (series often up to 106 µM); active = well fitted curve in either direction with a large enough effect; inconclusive = small, poorly fitted or top-dose-only effect
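Human TRb ligand-binding domain at 0.6 uM with 20 nM Texas Red SRC2 peptide in Tris buffer containing 1 uM T3 and 5% DMSO, incubated with compound 5 h at ambient temperature. Total fluorescence (555/632 nm) calculated as parallel + 2 × perpendicular.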
Tau ThT inhib = inhibitors of human tau fibril formation, thioflavin T binding; actives 2.1% (n = 270,000); Potency, µM (titrated, usually from 57.4 µM), hits mostly inhibitors; recombinant tau K18 P301L, heparin-induced fibrillization, ThT fluorescence; P10636; AID 1460; also: nearly all actives have a fitted effect of over 55% in size
Target sequence (P10636 561-689 P618L limits assumed): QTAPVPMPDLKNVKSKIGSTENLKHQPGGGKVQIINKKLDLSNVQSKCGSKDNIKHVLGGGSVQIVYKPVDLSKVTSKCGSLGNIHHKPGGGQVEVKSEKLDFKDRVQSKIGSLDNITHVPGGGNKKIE
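K18 P301L tau (15 uM + 0.24 uM Alexa 594-tagged), heparin 20 uM, NaOAc pH 7, 6 h 37 C; ThT 30 uM, 1 h RT, ex 450/em 510 nm.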
Tau fibril FP = inhibitors of human tau fibril formation. AID 1468. P10636. Potency, µM (series often up to 57.7 µM), hits mostly inhibitors. actives 0.39% (n = 280,000). K18 P301L tau heparin fibrillization, Alexa594 FP, 6 h; also: nearly all actives have a fitted effect of over 55% in size
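Heparin (20 uM) drove fibril formation of recombinant tau K18 P301L, 15 uM unlabeled with 0.24 uM Alexa 594 label, for 6 hr at 37 C in 100 mM sodium acetate pH 7. Fluorescence polarization (555/632 nm) read 1 hr after 30 uM ThT.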
TRb-SRC2 inh = TRbeta-SRC2 interaction inhibition | P10828 | TRbeta-SRC2 peptide binding, fluorescence polarization; receptor liganded with 1 µM T3 | Potency, µM (doses to about 106 µM), actives largely listed as inhibitors | actives 0.065% (n = 280,000) | AID 1469; also: nearly all actives have a fitted effect of over 50% in size
Target sequence (P10828 whole entry, looked up): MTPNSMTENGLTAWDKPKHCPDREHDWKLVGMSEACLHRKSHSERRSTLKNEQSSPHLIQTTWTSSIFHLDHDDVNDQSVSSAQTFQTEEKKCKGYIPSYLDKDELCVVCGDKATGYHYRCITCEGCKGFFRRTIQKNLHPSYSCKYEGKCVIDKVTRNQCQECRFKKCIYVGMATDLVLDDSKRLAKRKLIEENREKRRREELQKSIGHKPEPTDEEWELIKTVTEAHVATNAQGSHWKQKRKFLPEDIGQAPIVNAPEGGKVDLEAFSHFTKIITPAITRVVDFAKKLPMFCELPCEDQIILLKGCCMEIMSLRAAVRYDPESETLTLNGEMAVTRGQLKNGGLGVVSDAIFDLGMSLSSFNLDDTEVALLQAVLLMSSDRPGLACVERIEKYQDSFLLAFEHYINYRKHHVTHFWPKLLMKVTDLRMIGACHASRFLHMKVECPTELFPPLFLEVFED
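Human TRb ligand-binding domain (0.6 uM) is mixed with 20 nM Texas Red SRC2 peptide and 1 uM T3; after compound addition and 5 hr at ambient temperature, polarization is measured and normalized to unbound and bound controls.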
Tau fluor counter = counter-screen for tau fibril formation inhibitors. actives 0.93% (n = 280,000). Potency, µM (titrated, usually from 57.7 µM). tau K18 P301L (four-repeat tau fragment) Alexa594 fluorescence, heparin fibrillization. AID 1463; also: nearly all actives have a fitted effect of over 55% in size
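Human K18 P301L tau (15 uM unlabeled plus 0.24 uM Alexa 594-labeled, final) in 100 mM sodium acetate pH 7 was mixed with compound and 20 uM heparin and incubated 6 hr at 37 C.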
PNC assembly inh = perinucleolar compartment assembly inhibition | PC3M PTB-GFP, PNC prevalence imaging, 16 h; hits give low values | activity change (PNC), negative = inhibition, % at 10 µM | actives 3.1% (n = 140,000) | AID 2417;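 active = readout at or below -70, meaning at least 70% loss of cells showing the perinucleolar compartment, a nuclear body marking cancer cells; inconclusive = readout between -30 and a set limit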
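Read-out is percentage of cells bearing a perinucleolar compartment, from automated 20x imaging of fixed, Hoechst-stained PC3M PTB-GFP cells. Cells were seeded 4 h, then exposed 16 h to compound (23 nl of library stock) in duplicate plates.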
A number is an active result; – = inactive; ? = inconclusive; · = no result given; ! = repeats disagree; [ ] = another dose, or the depositor's remark. Unless noted, calls follow the shape of the dose curve; as a rule, active = well fitted curve in the direction sought with a large enough effect; inconclusive = small, poorly fitted or top-dose-only effect, or another doubt; inactive = no such curve, though single readings can be large; an effect the other way counts as inactive or inconclusive.

SMILES	TexasRed fluor	Tau ThT inhib	Tau fibril FP	TRb-SRC2 inh	Tau fluor counter	PNC assembly inh
Cc1coc2c(C)c3oc(=O)c(CC(=O)NCCc4ccc(Cl)cc4)c(C)c3cc12	–	–	–	–	–	·
CCOC(=O)CSc1nc(N)c(C#N)c(-c2cccs2)c1C#N	–	–	?	–	–	–
COC(=O)Cc1c(C)c2c(OCc3nn[nH]n3)cc(C)cc2oc1=O	–	–	–	–	–	–
Cc1ccc(-c2nn(-c3ccccc3)cc2/C=C2\SC(=S)N(CC(=O)O)C2=O)cc1	–	18µM	–	–	–	·
Cc1ccc(C)c(Cn2c(-c3cccs3)nc3ccccc32)c1	–	?	–	–	–	·
Cc1ccc2c(c1)N(C(=O)N1CCC(C(=O)NC3CCCCCC3)CC1)CC(C)O2 (stereo not given)	–	?	–	–	10µM[quencher]	·
N#CCCN/N=C(/Cc1nc2ccccc2[nH]1)c1cccc(Cl)c1	–	?	–	–	?	–
COc1ccc(-c2[nH]c(-c3cccc(OC)c3)nc2SCC(=O)NC2CCCC2)cc1	–	?	?	–	13µM![quencher]	–
COc1ccc2c(c1)c(CC(=O)OCC(N)=O)c(C)n2C(=O)c1ccc(Cl)cc1	–	–	–	–	–	·
Cc1ccccc1NC(=O)C1CCN(c2cc(-c3ccccc3)nc3ncnn23)CC1	–	–	?	–	–	-114
CC1(C)CC(=O)C=C(Nc2ccc(F)cc2)C1	–	–	–	–	–	–
CCCC[C@@H]1C[C@H]1C(NC(=O)c1ccccc1)c1ccc(C(=O)OC)cc1 (stereo not given in full)	–	–	–	–	–	·
COc1ccccc1OCCNS(=O)(=O)c1ccc2oc3ccccc3c2c1	–	–	–	–	?	–
Cn1c(SCC(=O)Nc2cc(Cl)cc(Cl)c2)nnc1-c1ccc2nonc2c1	–	·	?	–	?	·
CC1=C/C(=N\OS(=O)(=O)c2ccccc2)C(C)=CC1=O	–	14µM	?	–	?	–
CCCC(=O)Nc1nn(C)c2nc3c(C)cccc3cc12	–	?	–	–	–	?
CCN1CCN(C(=O)c2sc3nc(C)nc(N4CCC(C)CC4)c3c2C)CC1	–	–	–	–	–	-88.2
Cc1ccccc1NC(=O)Nc1ccc(C(F)(F)F)cc1	–	–	?	–	–	·
CC(=O)c1c(C)[nH]c(C(=O)OCC(=O)Nc2cc(Cl)ccc2[N+](=O)[O-])c1C	–	?	–	–	?	–
CN(C)C=C1C(=O)c2ccccc2C1=O	–	?	–	–	–	?
CN1C(=O)CSc2ccc(NC(=O)NCCC3=CCCCC3)cc21	–	–	?	–	14µM[quencher]	–
CC(=O)c1ccc(NC(=O)c2ccc3c(c2)N(Cc2cccc(Cl)c2)C(=O)c2ccccc2S3(=O)=O)cc1	–	–	16µM	–	?	·
CCc1cccc(C)c1NC(=S)NCC1CCN(c2ccc(OC)cc2)C1 (stereo not given)	–	?	–	–	?	·
O=C1CCCC/C1=C/Nc1ccc(S(=O)(=O)Nc2ncccn2)cc1	–	–	–	–	–	?
CS(=O)(=O)CCC(C(=O)Nc1cccc(C(F)(F)F)c1)N1Cc2ccccc2C1=O (stereo not given)	25µM[quencher]	–	–	–	–	·
SMILES	TexasRed fluor	Tau ThT inhib	Tau fibril FP	TRb-SRC2 inh	Tau fluor counter	PNC assembly inh
Cc1cccc(-c2nnc(SCC#N)n2C)c1	–	–	–	–	–	·
Cc1ccc(CCNC(=O)CCS(=O)(=O)c2cc3c(cc2Cl)NC(=O)CO3)cc1	–	–	–	–	–	·
CCCCNC(=O)c1onc(CSc2ccccc2F)c1C(=O)O	–	–	–	–	–	–
O=C(NCc1ccco1)/C(=C/c1ccco1)NC(=O)c1ccc(Br)o1	–	?	–	–	–	–
CCN1/C(=C\C(C)=O)Sc2ccc(OC)cc21	–	–	–	–	–	–
CCOC(=O)C1C(=O)CC(C)(O)C(C(=O)OCC)C1c1ccc(N(CC)CC)cc1 (stereo not given)	–	–	–	–	–	-119
Cc1cc(C(=O)OC(C)C(=O)Nc2nc(-c3ccccc3)cs2)c(C)o1 (stereo not given)	–	–	–	–	–	–
O=C(c1cccc([N+](=O)[O-])c1)N1CCN(Cc2ccc3c(c2)OCO3)CC1	–	–	–	–	–	·
CC(C)c1ccc(C(=O)Nc2ccc(N3CCOCC3)cc2)cc1	–	–	–	–	–	–
Cc1ccc(C(=O)Oc2csc(=S)n2C(=O)c2ccc(C)cc2)cc1	–	10µM	?	–	–	?
O=C1C(Cl)=C(NCCCO)C(=O)c2ccccc21	–	?	–	–	–	–
CCCC(=O)Nc1nc(-c2ccc3c(c2)CCN3S(C)(=O)=O)cs1	–	–	–	–	–	–
COc1cccc(C2c3c(oc4ccc(Cl)cc4c3=O)C(=O)N2c2cc(C)on2)c1OC (stereo not given)	–	–	–	–	–	-136
COC(=O)c1ccc(NS(=O)(=O)N(C)C)cc1	–	–	–	–	–	–
COc1ccc(Nc2nc(N/N=C/c3ccc(N(C)C)cc3)nc(C)c2[N+](=O)[O-])cc1	–	3.2µM	–	–	11µM[quencher]	–
Clc1ccc(CSc2nncn2-c2ccccn2)cc1	–	–	–	–	–	–
N#CC1(C#N)CC(C=O)=C(N)C1(C#N)CC(=O)c1ccc(F)cc1 (stereo not given)	–	14µM	?	–	?	–
CC(C)NC(=O)c1onc(CSc2ccccc2F)c1C(=O)O	–	–	–	–	–	-84
CCN(CC)c1ccc(C(=O)Nc2ccccc2)cc1[N+](=O)[O-]	–	16µM	–	–	?	·
COc1ccc(/C=C/C(=O)c2ccncc2)c2ccccc12	–	16µM	?	–	–	–
O=C(CSc1nc2ccc(Cl)cc2[nH]1)Nc1ccc2c(c1)CCC2	–	?	13µM	–	?	–
Oc1c(C=C2N=c3ccccc3=N2)sc(=S)n1-c1ccccc1	32µM[quencher]	–	–	–	–	–
Cc1ccc(NC(=O)Cn2cnc3c(oc4nc5c(cc43)COC(C)(C)C5)c2=O)cc1	–	–	–	–	–	-84
COc1ccc(C2CC(=O)C3=C(C2)Nc2ccccc2N(C(C)=O)C3c2ccco2)cc1 (stereo not given)	–	–	–	–	–	–
N#C/C(=C\c1ccc([N+](=O)[O-])o1)c1nc2ccccc2[nH]1	–	7.08µM	?	–	11.2µM[quencher]	–
CC(=O)[C@@H]1[C@H]2[C@H](C(=O)[C@H]3OC[C@@H]2O3)[C@H]2C=Cc3ccccc3N21	35µM[fluorescent]	16µM	?	–	?	·

From PubChem BioAssay
